{"source": "PubChem BioAssay (NCI)", "note": "This is part of a sample that, as a whole, favours compounds with a hit. Of some 83,000 tested, about 20% had one in any assay.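 Method: cells in 96-well plates; compound added at one concentration; 48 h incubation; percent growth measured; values under 10 scored active.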 Active and inactive are the calls of the source."}
{"test_system": "HL-60(TB) leukemia", "assay": "NCI-60 one-dose screen, 48 h (100 = growth as untreated, 0 = no growth, -100 = all killed)", "conditions": "10 µM unless noted"}
{"smiles": "COc1ccc2c(c1)c(-c1nc(-c3c[nH]c4ncccc34)cs1)cn2CCO", "growth": "58% (inactive)"}
{"smiles": "O=C(N/N=C/c1c(Cl)cccc1Cl)c1cccc(Nc2ccnc(C(F)(F)F)c2)c1", "growth": "98.3% (inactive)"}
{"smiles": "Oc1c(Cl)cc(Cl)cc1CNc1nccnn1", "growth": "115% (inactive)"}
{"smiles": "N#CC1=C(N)Oc2c(sc3c(F)cccc23)C1c1ccc(Cl)cc1", "note": "(centres undefined)", "growth": "-6.14% (active)"}
{"smiles": "Cc1cccc(C)c1NCc1nnc(-c2ccc(O)cc2)o1", "growth": "111% (inactive)"}
{"smiles": "COc1cc(OC)c(/C=C/c2c3ccccc3cc[n+]2C)c(OC)c1", "growth": "-25.1% (active)"}
{"smiles": "N#CC1(C#N)C2=C(CCCC2)NC(c2c(F)cccc2Cl)C1(C#N)C#N", "note": "(centres undefined)", "growth": "6.9% (active)"}
{"smiles": "COc1ccc2nc3cc(Cl)ccc3c(NCCNc3c4ccc(Cl)cc4nc4ccc(OC)cc34)c2c1", "growth": "-75% (active)"}
{"smiles": "CN1CCc2c(sc3nc4n(-c5ccc(Cl)cc5)cnn4c(=O)c23)C1", "growth": "105% (inactive)"}
{"smiles": "COc1ccc2nc3cc(Cl)ccc3c(N3CCN(c4ccnc(Nc5ccc(F)cc5)n4)CC3)c2c1", "growth": "52.5% (inactive)"}
{"smiles": "NC(=NC1C2CC3CC(C2)CC1C3)Nc1ccc(I)cc1", "note": "(centres undefined)", "growth": "101% (inactive)"}
{"smiles": "Clc1ccc(Cl)c(N=Cc2ccc3c(c2)OCO3)c1", "growth": "102% (inactive)"}
{"smiles": "N#Cc1c(N)nc(NCCO)nc1-c1ccc(F)cc1", "growth": "93.6% (inactive)"}
{"smiles": "CC12OC(CC(O)C1O)n1c3ccccc3c3c4c(c5c6ccccc6n2c5c31)C(=O)N(CCN1CCOCC1)C4=O", "note": "(centres undefined)", "growth": "7.54% (active)"}
{"smiles": "CCCCCCCCCCCCCCCCCBr", "growth": "103% (inactive)"}
{"smiles": "Cc1ccccc1C1N=C2Oc3ccccc3C=C2C(=O)N1", "note": "(centres undefined)", "growth": "2.2% (active)"}
{"smiles": "COc1ccc(-n2c(-c3ccc(NC(=O)CCCl)cc3)nnc2-c2cc(OC)c(OC)c(OC)c2)cc1", "growth": "-12.6% (active)"}
{"smiles": "COc1ccccc1[C@H]1c2[nH]c3ccccc3c2C[C@H]2C(=O)N(CCCCCCC(=O)NO)CC(=O)N12", "growth": "1.91% (active)"}
{"smiles": "COc1ccc(C2C(c3nn[nH]n3)=C(N)Oc3c2ccc2ccccc32)cc1", "note": "(centres undefined)", "growth": "31.9% (inactive)"}
{"smiles": "CC(C)Nc1ccc(Nc2ccc(NC(C)C)cc2)cc1", "growth": "22.1% (inactive)"}
{"smiles": "COc1cc(-c2nc(SC(C)C)nc(Nc3ccccc3C)c2C#N)cc(OC)c1OC", "growth": "103% (inactive)"}
{"smiles": "CCCN1C(=O)/C(=c2\\sc3n(c2=O)C2C(NN=3)N(CC)C(=O)N2CC)c2ccccc21", "note": "(centres undefined)", "growth": "-40.8% (active)"}
{"smiles": "CC1(c2ccc(Cl)cc2)OC(=O)CC(=O)O1", "growth": "74.7% (inactive)"}
{"smiles": "Nc1cc(C(=O)O)[nH]c(=S)n1", "growth": "123% (inactive)"}
{"smiles": "Nc1cc2c(cc1Br)-c1c(C(=O)O)cccc1C2O", "note": "(centres undefined)", "growth": "77.8% (inactive)"}
{"smiles": "CCOC(=O)c1cnc2ccc(Br)cc2c1Nc1cccc(S(=O)(=O)NC)c1", "growth": "119% (inactive)"}
{"smiles": "N=c1nc(N2CCCCC2)cc(N)n1O", "growth": "92.4% (inactive)"}
{"smiles": "Cc1nccc2c3ccc(OCc4cn(-c5ccc(Br)cc5)nn4)cc3n(CC(C)C)c12", "growth": "-48.1% (active)"}
{"smiles": "O=C1C(=O)c2c(nc3ccc(Cl)cn23)-c2ccccc21", "growth": "-79.7% (active)"}
{"smiles": "CCN(CC)Cc1cccc(C(=O)OC)c1", "growth": "83.2% (inactive)"}
{"smiles": "O=COCCCc1ccccc1", "growth": "106% (inactive)"}
{"smiles": "Cc1cccc[n+]1CCC[n+]1ccccc1C", "growth": "86.4% (inactive)"}
{"smiles": "CC(=O)OCC(=O)[C@@]1(O)CC[C@H]2[C@@H]3CC(=C(Br)Br)C4=CC(=O)CC[C@]4(C)[C@H]3C(=O)C[C@@]21C", "growth": "90.1% (inactive)"}
{"smiles": "CN1CCN(c2cc(F)c(NC3=C(Cl)C(=O)c4ncccc4C3=O)c(F)c2)CC1", "growth": "-26.4% (active)"}
{"smiles": "COc1ccc(C2CC(c3ccc(OC)cc3OC)=NN2c2ccc(S(N)(=O)=O)cc2)cc1", "note": "(centres undefined)", "growth": "61.2% (inactive)"}
{"smiles": "N#Cc1c(-c2ccc(Cl)cc2)nc2c(c(-c3ccccc3)nn2-c2ccccc2)c1-c1ccc(O)cc1", "growth": "32.8% (inactive)"}
{"smiles": "CCOC(=O)c1cc(C(=O)c2ccc(OC)c(OC)c2)n2ccc(/C=C/c3cc[n+](CC(=O)c4ccc(OC)c(OC)c4)cc3)cc12", "growth": "88.6% (inactive)"}
{"smiles": "COc1ccc2ncccc2c1Cc1c(OC)ccc2ncccc12", "growth": "42.3% (inactive)"}
{"smiles": "O=S(=O)(OCCOS(=O)(=O)c1ccccc1)c1ccccc1", "growth": "92.5% (inactive)"}
